# In the library only some 19% were active in any assay of this set; here they are far more common.
# HT1080 IDH1KD tx: qHTS for induction of synthetic lethality in tumor cells producing 2HG: qHTS for the HT-1080-IDH1KD cell line; HT-1080 IDH1 knockdown viability, ATP luminescence, 48 h; Potency, µM (series often up to 46.1 µM), hits mostly cytotoxic; 360,000 compounds, 2% hits
#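 Cytotoxicity counter-line: IDH1KD HT-1080, 48 h, CellTiter-Glo. Curves classed by r2, magnitude and activity.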
# HT1080-NT tox: qHTS for induction of synthetic lethality in tumor cells producing 2HG: qHTS for the HT-1080-NT fibrosarcoma cell line; HT-1080-NT fibrosarcoma viability, CellTiter-Glo ATP luminescence, 48 h; Potency, µM (series often up to 46.1 µM), most hits filed as cytotoxic; 360,000 compounds, 1.6% hits;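 also: NT is the 2HG producing partner of a matched IDH1 knockdown line; nearly all actives have a fitted effect of over 55% in size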
#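 HT-1080-NT; 750 cells/well; 5% FBS RPMI; 48 h compound, 37 degrees C; CellTiter-Glo luminescence; curve fitting and curve-class assignment.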
# DT40 TDP1 no CPT: qHTS for Inhibitors of human tyrosyl-DNA phosphodiesterase 1 (TDP1): qHTS in cells in absence of CPT; DT40 Tdp1-/- hTDP1 cells, no CPT, ATP luminescence, 48 h; Potency, µM (highest dose often 46.2 µM), hits mostly inhibitors; 420,000 compounds, 15% hits; AID 686978, 2013; also: nearly all actives have a fitted effect of over 55% in size
#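 Chicken DT40 Tdp1-/- cells complemented with human TDP1, screened without camptothecin (DMSO vehicle only), 400 cells/well. Compounds pin-transferred, cells incubated at 37 °C for at least 48 hr. Growth read as ATP-dependent luminescence (CellTiter-Glo, 30 min at RT).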
# DT40 TDP1 CPT: qHTS for Inhibitors of human tyrosyl-DNA phosphodiesterase 1 (TDP1): qHTS in cells in presence of CPT; chicken DT40 Tdp1-/-;hTDP1 cells + 20 nM CPT, ATP luminescence, 48 h; Potency, µM (titrated, usually from 46.2 µM), usual class: inhibitors; 420,000 compounds, 12% hits; AID 686979, 2013; also: nearly all actives have a fitted effect of over 55% in size
#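 Chicken DT40 Tdp1-/- cells stably complemented with human TDP1 were seeded at 400 cells/well in medium containing 20 nM camptothecin, exposed to pin-transferred compounds, and grown at 37 °C for at least 48 hr. Viability was read as ATP luminescence.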
# IL-1B inflam inh: qHTS for Inhibitors of Inflammasome Signaling: IL-1-beta AlphaLISA Primary Screen. activity change, % at 57.5 µM. THP-1 LPS/ATP IL-1B secretion, AlphaLISA, 16 h; hits give low values. 360,000 compounds, 4.7% hits; in the data active = activity change below about -50%; inconclusive = mostly about -30% to -49%
#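 THP-1 cells pretreated 1 hr with compounds (up to 57.5 uM final), then stimulated with LPS (250 ng/mL final) plus ATP (1.25 mM final); secreted IL-1B measured by AlphaLISA after 16 hr, decreased signal indicating inhibition.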
# Hits are given with their value; i = inactive; ? = inconclusive; nt = no result given. Unless noted, calls follow the shape of the dose curve; as a rule, active = well fitted curve in the direction sought with a large enough effect; inconclusive = small, poorly fitted or top-dose-only effect, or another doubt; inactive = no such curve, though single readings can be large; an effect the other way counts as inactive or inconclusive.
SMILES,HT1080 IDH1KD tx,HT1080-NT tox,DT40 TDP1 no CPT,DT40 TDP1 CPT,IL-1B inflam inh
BrC(=C\c1ccccc1)/C=N/Nc1nc2ccccc2[nH]1,?,i,?,18µM,i
CCOc1ccc2[nH]c3c(NCCc4ccc(OC)c(OC)c4)ncnc3c2c1,?,?,2.9µM,4.1µM,-96
Cc1ccccc1NC(=O)Cn1c(=O)n(Cc2ccc3c(c2)OCO3)c(=O)c2oc3ccccc3c21,nt,nt,8.2µM,4.11µM,nt
COc1ccccc1Nc1nc(NCCCN(C)C)nc(N)c1[N+](=O)[O-],?,?,?,i,-63
CCCCNCC(O)(c1ccc(Cl)cc1)c1ccc(Cl)cc1,18µM,?,23µM,15µM,-132
CN(C)S(=O)(=O)c1cccc(-c2nn(-c3ccccc3)cc2/C=C(/C#N)C(=O)NCc2ccco2)c1,i,?,?,18.4µM,i
CCc1nc2scc(-c3ccc(C)cc3)c2c(=O)n1N,i,i,i,i,i
COc1ccc(-c2c(-c3cc(OC)cc(OC)c3)n(C)c3ccc(-c4cc(F)cc(OC)c4)cc23)cc1,i,i,16µM,?,i
CCOC(=O)N1CCC(NC(=O)Cc2ccccc2)CC1,i,i,i,i,i
CN(C)CCn1c2c(c(SCC(=O)Nc3cccc4ccccc34)nc1=O)CCCC2,i,i,?,?,i
CS(=O)(=O)NCCn1ccc2ccccc21,i,i,?,?,i
O=C(NCCS(=O)(=O)N1CCN(c2ccc(F)cc2)CC1)c1cccc(C(F)(F)F)c1,nt,nt,18µM,?,nt
COc1ccc(N2CCN(CCCNC(=O)CN3C(=O)COc4ccccc43)CC2)cc1,i,i,i,?,i
Cc1ccccc1OCCC(=O)OCC(=O)NC1CC1,i,i,i,i,i
Cc1ccc(N2C(=O)CC(SCC(=O)Nc3ccc(S(N)(=O)=O)cc3)C2=O)cc1 (stereo not drawn),i,i,?,?,i
CC(=O)Nc1cc(C(F)(F)F)ccc1OCCOc1ccccc1,i,i,16µM,?,i
COc1cc(/C=C/c2ccc3cccc(O)c3n2)cc(Cl)c1OC,?,?,4.1µM,4.1µM,-93
CCCc1nnc(NS(=O)(=O)c2ccc(C)cc2)o1,i,i,i,i,i
Cc1ccccc1-n1nc(C)c2c(C(=O)NN)cc(-c3ccncc3)nc21,i,i,i,i,i
CC1=CC2=NC(=O)CC(C)(C(=O)N(CC(=O)NC3CCCC3)c3ccccc3F)N2C=C1 (stereo not drawn),i,i,i,i,i
Cc1ccc(F)c(S(=O)(=O)NC(=O)C2(C)CCN2C(=O)c2ccc(C(F)(F)F)nc2C)c1 (stereo not drawn),?,i,i,i,i
COC(CNC(=O)c1ccc2nc(-c3cccs3)c(-c3cccs3)nc2c1)OC,i,i,13µM,18µM,-51
Cc1cc(-c2cc(-c3ccccc3)on2)nc(NCC2CC2)n1,i,i,i,i,i
CCN(CC)c1ccc(NC(=O)C(C)C)cc1,i,i,i,i,i
O=C(O)c1cccnc1SC1CC(=O)N(c2ccccc2)C1=O (stereo not drawn),i,i,i,i,i
SMILES,HT1080 IDH1KD tx,HT1080-NT tox,DT40 TDP1 no CPT,DT40 TDP1 CPT,IL-1B inflam inh
O=c1[nH]c2cc3c(cc2cc1CN(Cc1nnnn1C1CCCC1)C1CCCC1)OCCO3,i,i,26µM,16µM,i
Cc1cn([C@@H](CCCCNC(=O)OC(C)(C)C)C(=O)NCCCCCCCCCCC(=O)N2CCN(C(=O)OC(C)(C)C)CC2)nn1,?,21µM,7.3µM,8.2µM,i
CC(=O)c1cc(F)c(N2CCN(C(=O)Cc3ccccc3)CC2)cc1C,i,i,14.6µM,14.6µM,i
CC1(C)Cc2c(cnn2-c2ccc(F)cc2)C(NC(=O)C2=NNC(=O)CC2)C1 (stereo not drawn),i,i,?,15µM,i
CCN(CC)S(=O)(=O)c1ccc2oc(SCc3ccc(F)cc3)nc2c1,i,i,20.6µM,?,i
CC(C)Sc1ccc(C(=O)Nc2ccc(F)cc2F)cn1,i,i,23µM,?,i
COC(=O)c1ccc(N(C(=O)c2ccco2)C(C(=O)NC2CCCC2)c2ccco2)cc1 (stereo not drawn),i,i,?,i,i
O=C(CCNc1cccc(C(F)(F)F)c1)c1ccco1,?,?,16µM,21µM,i
CN(C)C(=O)N1CCc2ccc([N+](=O)[O-])cc21,i,i,i,i,i
